Test results as given in PubChem BioAssay (NCATS).
Records with an inconclusive call do not appear. Activity calls are given as the source filed them. Unless noted, calls follow the shape of the dose curve; as a rule, active = well fitted curve in the direction sought with a large enough effect; inconclusive = small, poorly fitted or top-dose-only effect, or another doubt; inactive = no such curve, though single readings can be large; an effect the other way counts as inactive or inconclusive.

Legend:
[1] = biological target: Beta-2 adrenergic receptor (Homo sapiens) (UniProt P07550); assay: qHTS validation assay of beta-arrestin-biased ligands of beta2-adrenergic receptor (AID 485366); also: 0% is about no effect
Outline: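 Agonism was measured as beta-arrestin recruitment to recombinant beta2-AR, releasing tTA to drive luciferase. Cells were exposed for 18 hr at 37 degrees C to a series up to 46 microM. %Activity from corrected luminescence gave concentration-response curves.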

[2] = Quantitative high throughput screen for delayed death inhibitors of the malarial parasite plastid, 96 hour incubation (AID 488745); also: nearly all actives have a fitted effect of over 70% in size; also: potency is read from the fitted curve at half-maximal effect
Outline: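 Two-generation (96 h) exposure of luciferase-reporter P. falciparum in erythrocytes, 2% hematocrit, 0.1% parasitemia final, 37 C, 5% CO2, RPMI 1640 with 0.5% Albumax. Growth inhibition scored by reduced luminescence.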

[3] = biological target: Thioredoxin reductase 1, cytoplasmic (Rattus norvegicus) (UniProt O89049); assay: qHTS Assay for Substrates of Mammalian Selenoprotein Thioredoxin Reductase 1 (TrxR1) (AID 488772);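 also: series mostly up to about 57 µM; 0% is about no effect; a drop in NADPH fluorescence below the no-compound background marks a TrxR1 substrate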
Outline: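 In this dual-purpose format, potential substrates are identified from the first fluorescence read after selenite addition, not from the 8-minute delta. Rat enzyme is preincubated with NADPH and then with compound at ~22 deg C.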

[4] = biological target: Thioredoxin reductase 1, cytoplasmic (Rattus norvegicus) (UniProt O89049); assay: qHTS Assay for Inhibitors of Mammalian Selenoprotein Thioredoxin Reductase 1 (TrxR1) (AID 488773); settings: Potency: inhibition;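 also: drop in NADPH fluorescence over an 8 min run after selenite addition; series mostly up to about 57 µM; % is scaled to controls: 0 for no effect and ±100 for the full control effect; nearly all actives have a fitted effect of over 40% in size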
Outline: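 Inhibition is scored from the loss of NADPH fluorescence between first and last reads of an 8-min kinetic run. Selenite (400 uM) was the substrate, added after 15 min compound preincubation at room temperature.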

[5] = biological target: Flap endonuclease 1 (Homo sapiens) (UniProt P39748); assay: qHTS Validation Assay for the Inhibitors of Human Flap endonuclease 1 (FEN1) (AID 488816); also: potency is read from the fitted curve at half-maximal effect
Outline: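 Enzyme reagent 10 nM; cpds pinned; 15 min RT preinc.; substrate 50 nM final; reads t=0 and 15 min; no-enzyme buffer wells as neg. control; normalized data, 4-parameter Hill fit.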

[6] = biological target: M-phase phosphoprotein 8 (Homo sapiens) (UniProt Q99549); assay: qHTS Validation Assay for Inhibitors for MPP8 Chromodomain Interactions with Methylated Histone Tails (AID 488949);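 also: AlphaScreen signal from MPP8 chromodomain bound to biotinylated H3K9me3 peptide; top concentration of the series differs between compounds; % is scaled to controls: 0 for no effect and ±100 for the full control effect; nearly all actives have a fitted effect of over 55% in size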
Outline: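 AlphaScreen proximity signal from streptavidin donor and Ni-chelate acceptor beads (10 ug/mL each) reported binding of MPP8 to trimethyl-K9 H3(1-18) peptide, both at 50 nM. The complex formed 30 min before a 30 min compound exposure at room temperature, in PBS pH 7.4.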

[7] = biological target: Chromobox protein homolog 1 (Homo sapiens) (UniProt P83916); assay: qHTS Validation Assay for Inhibitors of HP1-beta Chromodomain Interactions with Methylated Histone Tails (AID 488953);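 also: loss of AlphaScreen luminescence from HP1-beta binding biotinylated H3K9me3 peptide; series mostly up to about 110 µM; % is scaled to controls: 0 for no effect and ±100 for the full control effect; nearly all actives have a fitted effect of over 50% in size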
Outline: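 Compounds pinned into a preassembled complex of HP1-beta and trimethyl-K9 histone H3(1-18) biotin peptide (50 nM each; PBS pH 7.4, 0.01% Tween-20). After 30 min, bead-based AlphaScreen detection followed.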

[8] = biological target: Methanococcus maripaludis chaperonin (MmCpn) (UniProt Q6LX38); assay: High-Throughput Screening for Modulators of Cytosolic Chaperonin Activity: MmCpn Primary Screen (AID 488978);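 also: 50 nM MmCpn enzyme hydrolysing 30 µM ATP at 37 °C; 0% is about no effect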
Outline: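 ATPase activity of 50 nM MmCpn was assayed with 30 uM ATP, 10 minutes at 37C, after a 5 min compound preincubation at room temperature. ADP production was read as HTRF emission at 590 and 665 nm.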

[9] = biological target: Transient receptor potential cation channel subfamily V member 1 (Homo sapiens) (UniProt Q8NER1); assay: HTS Assay for Compounds that Act as Enhancers of the Vanilloid Receptor 1 (AID 488979); also: 0% is about no effect
Outline: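 TRPV1 cells loaded with Fluo-8 calcium dye; compound added and Ca2+ signal (ex 480/em 520 nm) followed 3 min, then capsaicin at EC20 added and read 2 more min to detect enhancement.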

[10] = biological target: Thyrotropin receptor (Homo sapiens) (UniProt P16473); assay: qHTS Assay for Antagonists of the Thyroid Stimulating Hormone Receptor (AID 488980); also: series mostly up to about 58 µM; 0% is about no effect
Outline: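 Inhibition of cAMP raised by EC80 TSH (4 nM final) was read by HTRF, with lysate cAMP competing against cAMP-d2 for cryptate antibody after 30 min at room temperature. The cells were transfected HEK293 held in phosphodiesterase inhibitor RO 20-1724 at 70 uM.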

[11] = biological target: D(1A) dopamine receptor (Homo sapiens) (UniProt P21728); assay: HTS Assay for Allosteric Agonists of the Human D1 Dopamine Receptor: Primary Screen for Agonists (AID 488981); also: 0% is about no effect
Outline: (§1)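 Tetracycline-induced HEK293 Trex D1 cells with forced coupling to calcium, loaded with no-wash calcium dye; kinetic fluorescence read 180 s after compound addition for agonism, then a further 180 s after an EC20 dopamine challenge for potentiation.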

[12] = biological target: D(1A) dopamine receptor (Homo sapiens) (UniProt P21728); assay: HTS Assay for Allosteric Agonists of the Human D1 Dopamine Receptor: Primary Screen for Potentiators (AID 488982); also: 0% is about no effect
Outline: as §1

[13] = biological target: D(1A) dopamine receptor (Homo sapiens) (UniProt P21728); assay: HTS Assay for Allosteric Agonists of the Human D1 Dopamine Receptor: Primary Screen for Antagonists (AID 488983);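 also: calcium flux response to an EC80 dopamine challenge measured with no-wash dye; % is scaled to controls: 0 for no effect and ±100 for the full control effect; nearly all actives have a fitted effect of over 65% in size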
Outline: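 In this primary screen, compounds are applied to calcium-dye-loaded HEK293 T-REx cells with force-coupled D1 expression induced overnight at 30 C. An EC80 of dopamine follows the 180 s compound phase, and calcium is monitored for a further 180 s.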

[14] = Validation screen for small molecules that induce genotoxicity in human embryonic kidney (HEK293T) cells expressing luciferase-tagged ELG1 (AID 493106); also: 0% is about no effect
Outline: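 In this validation screen, increased ELG1-luciferase signal flags compounds causing genetic stress. HEK293T reporter cells are treated 16 hr (37 °C, 5% CO2), developed with ONE-Glo for 30 min at room temperature, and imaged on a CCD-based reader.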

[15] = biological target: ATPase family AAA domain-containing protein 5 (Homo sapiens) (UniProt Q96QE3); assay: Validation screen for small molecules that inhibit ELG1-dependent DNA repair in human embryonic kidney (HEK293T) cells expressing luciferase-tagged ELG1 (AID 493107);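 also: cells co-treated with the DNA-damaging agent 5-fluorouridine alongside compound; series mostly up to about 46 µM; % is scaled to controls: 0 for no effect and ±100 for the full control effect; inhibitors lower the ELG1-luciferase luminescence signal; nearly all actives have a fitted effect of over 70% in size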
Outline: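 Compounds reducing 5-fluorouridine-driven ELG1-luciferase signal in HEK293T cells were scored; exposure lasted 16 hr at 37 °C with luminescence detected via ONE-Glo.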

[16] = biological target: Thyrotropin-releasing hormone receptor (Homo sapiens) (UniProt P34981); assay: qHTS for Small Molecule Agonists and Allosteric Enhancers of Human TRH Receptor: Validation Screen for Agonists (AID 493127;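 active = calcium activation more than 3 SD above the typical response in the agonist read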;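 also: intracellular calcium rise by fluo-8 fluorescence before TRH EC20 addition; 0% is about no effect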); settings: TRH receptor agonist cell assay; at 2 µM; active compounds read high
Outline: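 Kinetic fluorescence assay of agonist-induced calcium release: overnight-plated TRHR cells, room-temperature fluo-8 loading, baseline then compound addition with per-second reads.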

[17] = Quantitative high throughput screen for delayed death inhibitors of the malarial parasite plastid, 48 hour incubation (AID 488752); also: nearly all actives have a fitted effect of over 65% in size; also: potency is read from the fitted curve at half-maximal effect
Outline: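 Cultures: infected erythrocytes at final 2% hematocrit and 0.1% parasitemia in Albumax-supplemented RPMI. Parasites express integrated firefly luciferase. Incubation with compound lasts 48 h before luminescent detection of remaining reporter activity.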

[18] = biological target: Tyrosyl-DNA phosphodiesterase 1 (Homo sapiens) (UniProt Q9NUW8); assay: Confirmation Assay for Inhibitors of Tyrosyl-DNA Phosphodiesterase (TDP1) (AID 489007); settings: recombinant human TDP1 enzymatic activity, dose-response; also: potency is read from the fitted curve at half-maximal effect; nearly all actives have a fitted effect of over 40% in size
Outline: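 Loss of AlphaScreen signal reports Tdp1 cleavage of a dual-labelled DNA substrate. Conditions: 1 nM E. coli-derived enzyme, 15 nM substrate, 15 min compound preincubation, 5 min reaction, 10 min bead incubation, all at room temperature.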

ATPase family AAA domain-containing protein 5 (Homo sapiens), sequence (Q96QE3 whole entry, looked up, the tested form may be a part): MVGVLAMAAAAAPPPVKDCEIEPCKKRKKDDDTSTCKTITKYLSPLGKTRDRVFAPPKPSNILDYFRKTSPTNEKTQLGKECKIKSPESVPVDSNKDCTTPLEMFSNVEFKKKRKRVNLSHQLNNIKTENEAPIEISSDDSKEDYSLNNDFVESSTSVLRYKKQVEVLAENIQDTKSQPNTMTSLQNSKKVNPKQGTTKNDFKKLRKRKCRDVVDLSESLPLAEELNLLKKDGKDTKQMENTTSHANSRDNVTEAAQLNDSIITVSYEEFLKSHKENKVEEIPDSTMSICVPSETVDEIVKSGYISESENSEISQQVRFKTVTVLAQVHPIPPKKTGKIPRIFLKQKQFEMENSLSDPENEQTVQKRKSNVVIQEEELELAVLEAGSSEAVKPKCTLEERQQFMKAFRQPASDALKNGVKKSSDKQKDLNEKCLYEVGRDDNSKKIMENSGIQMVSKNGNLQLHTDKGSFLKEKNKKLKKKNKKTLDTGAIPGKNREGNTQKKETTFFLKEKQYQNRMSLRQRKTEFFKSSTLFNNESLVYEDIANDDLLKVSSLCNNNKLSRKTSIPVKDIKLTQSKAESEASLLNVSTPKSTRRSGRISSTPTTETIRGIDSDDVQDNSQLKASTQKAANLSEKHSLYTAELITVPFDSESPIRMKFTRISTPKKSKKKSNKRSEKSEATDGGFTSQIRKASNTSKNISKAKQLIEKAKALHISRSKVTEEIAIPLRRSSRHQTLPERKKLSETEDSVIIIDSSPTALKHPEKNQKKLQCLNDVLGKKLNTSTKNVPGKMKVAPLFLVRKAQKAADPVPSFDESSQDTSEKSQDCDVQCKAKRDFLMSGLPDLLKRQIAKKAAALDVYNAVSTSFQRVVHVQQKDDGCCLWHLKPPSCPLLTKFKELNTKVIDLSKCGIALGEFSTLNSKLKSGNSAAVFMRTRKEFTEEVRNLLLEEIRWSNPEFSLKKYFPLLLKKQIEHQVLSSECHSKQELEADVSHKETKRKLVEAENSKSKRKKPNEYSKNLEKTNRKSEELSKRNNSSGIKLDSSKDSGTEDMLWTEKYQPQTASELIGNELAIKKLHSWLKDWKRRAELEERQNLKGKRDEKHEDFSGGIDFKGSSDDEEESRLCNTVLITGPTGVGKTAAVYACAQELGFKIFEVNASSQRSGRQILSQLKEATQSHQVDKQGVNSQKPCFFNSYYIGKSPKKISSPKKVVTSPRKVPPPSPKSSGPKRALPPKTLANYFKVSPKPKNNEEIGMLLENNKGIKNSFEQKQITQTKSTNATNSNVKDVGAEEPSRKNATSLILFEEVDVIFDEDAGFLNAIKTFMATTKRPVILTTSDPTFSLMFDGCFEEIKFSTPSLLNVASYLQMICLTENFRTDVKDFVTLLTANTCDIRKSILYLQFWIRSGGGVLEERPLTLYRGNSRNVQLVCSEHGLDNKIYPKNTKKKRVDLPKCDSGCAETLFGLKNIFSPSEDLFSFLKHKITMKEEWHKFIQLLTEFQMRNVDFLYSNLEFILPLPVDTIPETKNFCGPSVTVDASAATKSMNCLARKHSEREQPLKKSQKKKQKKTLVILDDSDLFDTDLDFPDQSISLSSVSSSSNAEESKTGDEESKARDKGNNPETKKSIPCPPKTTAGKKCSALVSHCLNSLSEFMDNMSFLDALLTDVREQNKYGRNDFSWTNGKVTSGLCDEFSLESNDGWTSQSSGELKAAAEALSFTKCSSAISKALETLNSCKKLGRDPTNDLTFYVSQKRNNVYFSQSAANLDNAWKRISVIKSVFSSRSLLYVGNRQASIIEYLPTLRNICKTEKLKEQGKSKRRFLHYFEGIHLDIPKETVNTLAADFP
Thyrotropin receptor (Homo sapiens), sequence (P16473 whole entry, looked up): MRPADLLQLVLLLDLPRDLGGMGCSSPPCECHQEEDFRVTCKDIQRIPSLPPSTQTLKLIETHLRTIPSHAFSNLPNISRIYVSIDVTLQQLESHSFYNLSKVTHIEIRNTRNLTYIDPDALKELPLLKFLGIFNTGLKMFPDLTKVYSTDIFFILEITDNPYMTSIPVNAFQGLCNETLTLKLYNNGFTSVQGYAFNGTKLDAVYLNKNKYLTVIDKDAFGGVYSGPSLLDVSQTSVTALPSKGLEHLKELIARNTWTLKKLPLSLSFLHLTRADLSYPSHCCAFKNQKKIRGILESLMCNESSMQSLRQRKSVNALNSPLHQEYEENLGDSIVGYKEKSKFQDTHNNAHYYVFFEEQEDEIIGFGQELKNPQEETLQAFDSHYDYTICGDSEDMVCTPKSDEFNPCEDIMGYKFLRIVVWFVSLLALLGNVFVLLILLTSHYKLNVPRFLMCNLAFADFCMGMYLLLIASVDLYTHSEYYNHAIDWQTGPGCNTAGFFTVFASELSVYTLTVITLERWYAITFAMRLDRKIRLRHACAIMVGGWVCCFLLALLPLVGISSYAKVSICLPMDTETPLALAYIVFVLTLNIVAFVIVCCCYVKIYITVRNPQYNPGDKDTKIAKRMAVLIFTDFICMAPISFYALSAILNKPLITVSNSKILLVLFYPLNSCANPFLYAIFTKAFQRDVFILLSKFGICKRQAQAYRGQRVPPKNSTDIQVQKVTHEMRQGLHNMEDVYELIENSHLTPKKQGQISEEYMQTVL
Transient receptor potential cation channel subfamily V member 1 (Homo sapiens), sequence (Q8NER1 whole entry, looked up): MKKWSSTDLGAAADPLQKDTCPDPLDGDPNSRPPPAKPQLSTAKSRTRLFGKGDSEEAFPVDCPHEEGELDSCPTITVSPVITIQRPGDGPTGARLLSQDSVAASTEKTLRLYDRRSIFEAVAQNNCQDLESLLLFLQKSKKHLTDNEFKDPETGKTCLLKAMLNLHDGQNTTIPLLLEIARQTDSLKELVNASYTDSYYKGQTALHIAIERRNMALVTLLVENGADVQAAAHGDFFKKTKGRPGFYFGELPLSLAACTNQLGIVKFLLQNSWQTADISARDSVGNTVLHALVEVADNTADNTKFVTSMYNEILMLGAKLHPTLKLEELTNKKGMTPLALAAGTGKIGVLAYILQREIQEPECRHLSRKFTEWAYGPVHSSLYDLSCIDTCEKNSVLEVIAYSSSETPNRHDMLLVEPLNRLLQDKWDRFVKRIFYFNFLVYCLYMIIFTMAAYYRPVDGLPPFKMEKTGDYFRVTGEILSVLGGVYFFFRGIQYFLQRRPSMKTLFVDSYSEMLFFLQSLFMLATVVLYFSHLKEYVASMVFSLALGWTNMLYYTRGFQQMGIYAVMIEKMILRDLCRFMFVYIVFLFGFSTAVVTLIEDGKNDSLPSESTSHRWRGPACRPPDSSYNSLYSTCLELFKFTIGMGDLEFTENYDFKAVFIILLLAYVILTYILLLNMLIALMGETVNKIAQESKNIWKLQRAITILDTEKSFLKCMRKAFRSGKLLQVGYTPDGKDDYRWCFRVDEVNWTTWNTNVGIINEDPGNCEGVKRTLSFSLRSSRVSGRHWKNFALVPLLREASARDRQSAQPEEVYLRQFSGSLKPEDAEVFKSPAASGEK
Thioredoxin reductase 1, cytoplasmic (Rattus norvegicus), sequence (O89049 whole entry, looked up): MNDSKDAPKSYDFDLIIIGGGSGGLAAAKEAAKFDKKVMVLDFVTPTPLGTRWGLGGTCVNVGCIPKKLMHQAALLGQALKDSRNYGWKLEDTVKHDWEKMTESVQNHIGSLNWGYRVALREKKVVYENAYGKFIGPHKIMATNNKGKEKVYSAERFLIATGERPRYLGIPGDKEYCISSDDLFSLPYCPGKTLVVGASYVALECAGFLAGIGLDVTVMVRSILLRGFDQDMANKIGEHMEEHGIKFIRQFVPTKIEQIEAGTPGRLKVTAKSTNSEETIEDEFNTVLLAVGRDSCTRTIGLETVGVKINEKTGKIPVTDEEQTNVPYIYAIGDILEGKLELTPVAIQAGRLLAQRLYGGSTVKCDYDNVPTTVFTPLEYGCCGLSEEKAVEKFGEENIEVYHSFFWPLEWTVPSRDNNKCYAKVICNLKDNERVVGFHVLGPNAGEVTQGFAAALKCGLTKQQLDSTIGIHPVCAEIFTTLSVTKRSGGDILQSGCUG
Thyrotropin-releasing hormone receptor (Homo sapiens), sequence (P34981 whole entry, looked up): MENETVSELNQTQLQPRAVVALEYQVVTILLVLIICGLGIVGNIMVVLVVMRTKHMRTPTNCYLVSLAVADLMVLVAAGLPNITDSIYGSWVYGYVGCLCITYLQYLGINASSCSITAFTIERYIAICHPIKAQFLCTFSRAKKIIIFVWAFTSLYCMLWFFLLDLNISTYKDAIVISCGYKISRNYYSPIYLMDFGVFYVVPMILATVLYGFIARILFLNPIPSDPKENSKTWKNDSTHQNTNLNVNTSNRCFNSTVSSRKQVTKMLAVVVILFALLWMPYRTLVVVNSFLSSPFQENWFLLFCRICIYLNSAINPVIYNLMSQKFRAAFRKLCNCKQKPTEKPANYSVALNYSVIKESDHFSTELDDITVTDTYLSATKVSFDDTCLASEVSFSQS
Methanococcus maripaludis chaperonin (MmCpn), sequence (Q6LX38 1-543): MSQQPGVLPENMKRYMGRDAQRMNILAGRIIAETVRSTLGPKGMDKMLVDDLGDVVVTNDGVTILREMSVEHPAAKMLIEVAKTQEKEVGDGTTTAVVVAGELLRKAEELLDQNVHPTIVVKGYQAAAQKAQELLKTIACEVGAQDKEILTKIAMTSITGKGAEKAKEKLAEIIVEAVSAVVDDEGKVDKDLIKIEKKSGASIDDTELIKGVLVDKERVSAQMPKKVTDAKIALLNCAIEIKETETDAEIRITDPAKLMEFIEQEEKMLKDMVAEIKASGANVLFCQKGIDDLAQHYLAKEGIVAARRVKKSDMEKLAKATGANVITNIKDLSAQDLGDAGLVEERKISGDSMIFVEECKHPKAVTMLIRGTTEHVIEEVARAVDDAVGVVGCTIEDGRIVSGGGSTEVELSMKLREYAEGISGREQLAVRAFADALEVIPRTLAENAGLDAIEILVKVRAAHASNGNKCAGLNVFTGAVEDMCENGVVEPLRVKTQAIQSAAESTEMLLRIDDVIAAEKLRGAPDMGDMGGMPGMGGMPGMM
Chromobox protein homolog 1 (Homo sapiens), sequence (P83916 whole entry, looked up): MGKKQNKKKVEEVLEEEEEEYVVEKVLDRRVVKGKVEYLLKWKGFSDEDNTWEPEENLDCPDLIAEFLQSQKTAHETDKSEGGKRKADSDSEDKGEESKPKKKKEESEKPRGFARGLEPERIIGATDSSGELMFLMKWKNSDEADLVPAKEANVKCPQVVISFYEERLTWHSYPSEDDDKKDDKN

NCCCCN
inactive: outcome [1] | Potency [2] | outcome [3] | Potency [4] | Potency [5] | Potency [6] | Potency [7] | outcome [8] | outcome [9] | outcome [10] | Potency [11] | Potency [12] | Potency [13] | Potency [14] | Potency [15] | activation [16] 1.31%

CCn1c(=O)[nH]c2cc(Cl)c(Cl)cc21
inactive: outcome [1] | Potency [2] | Potency [17] | outcome [3] | Potency [4] | Potency [6] | Potency [7] | outcome [8] | outcome [9] | outcome [10] | Potency [11] | activation [16] 1.69%

CN1CCCC1CCOC(C)(c1ccccc1)c1ccc(Cl)cc1 (stereo not drawn)
inactive: outcome [1] | outcome [3] | Potency [4] | Potency [6] | outcome [8] | outcome [10] | Potency [11] | Potency [14] | activation [16] 1.88%
active: Potency [2] 8.28 µM | Potency [17] 10.4 µM

NCCS(=O)O
inactive: outcome [1] | Potency [2] | Potency [17] | outcome [3] | Potency [4] | Potency [6] | outcome [8] | outcome [9] | outcome [10] | Potency [11] | Potency [12] | Potency [13] | Potency [14] | Potency [15] | activation [16] 1.19%

O=C(O)Cc1ccc(O)c(O)c1
inactive: outcome [1] | Potency [2] | Potency [17] | outcome [3] | Potency [6] | Potency [7] | outcome [8] | outcome [9] | outcome [10] | Potency [11] | Potency [12] | Potency [14] | Potency [15] | activation [16] 0.938%

NC(=O)c1cc[n+](CC2=C(C(=O)O)N3C(=O)[C@@H](NC(=O)[C@@H](c4ccccc4)S(=O)(=O)[O-])[C@H]3SC2)cc1
inactive: outcome [1] | Potency [2] | Potency [17] | outcome [3] | Potency [6] | outcome [8] | outcome [9] | outcome [10] | Potency [11] | Potency [12] | Potency [13] | Potency [14] | Potency [15] | activation [16] 13.1%
active: Potency [18] 4.47 µM

Nc1ncnc2c1c(-c1ccc(Oc3ccccc3)cc1)cn2C1CCCC1
active: Potency [2] 7.38 µM | Potency [17] 9.28 µM
inactive: outcome [1] | outcome [3] | Potency [4] | Potency [5] | outcome [8] | outcome [9] | outcome [10] | Potency [11] | Potency [14] | activation [16] -5.06%

Cc1cccc(C(=O)NCN2CCN(c3ccccc3C#N)CC2)c1
inactive: outcome [1] | Potency [2] | Potency [17] | outcome [3] | Potency [5] | Potency [6] | Potency [7] | outcome [8] | outcome [9] | outcome [10] | Potency [11] | Potency [12] | Potency [14] | activation [16] 0.562%

C[N+](C)(C)CC=O
inactive: outcome [1] | Potency [2] | Potency [17] | outcome [3] | Potency [4] | Potency [6] | Potency [7] | outcome [8] | outcome [9] | outcome [10] | Potency [11] | Potency [13] | Potency [14] | Potency [15] | activation [16] 1.56%

Oc1cc(O)c2c(c1)O[C@H](c1ccc(O)c(O)c1)[C@@H](O)C2
inactive: outcome [1] | Potency [2] | Potency [17] | outcome [3] | Potency [6] | outcome [8] | outcome [9] | outcome [10] | Potency [11] | Potency [12] | Potency [13] | Potency [14] | Potency [15]
active: Potency [5] 4.74 µM

O=c1ccn([C@@H]2O[C@H](COP(=O)(O)OP(=O)(O)O)[C@@H](O)[C@H]2O)c(=O)[nH]1
inactive: outcome [1] | Potency [2] | Potency [17] | outcome [3] | Potency [5] | Potency [6] | Potency [7] | outcome [8] | outcome [9] | outcome [10] | Potency [11] | Potency [13] | Potency [14] | activation [16] 0.188%

NC(Cc1cccc(-c2ccccc2CP(=O)(O)O)c1)C(=O)O (stereo not drawn)
inactive: outcome [1] | Potency [2] | Potency [17] | outcome [3] | Potency [4] | Potency [5] | outcome [8] | outcome [9] | outcome [10] | Potency [11] | Potency [13] | Potency [14] | Potency [15] | activation [16] 1.31%

Oc1cc2c(cc1O)C(c1ccccc1)CNCC2 (stereo not drawn)
inactive: outcome [1] | Potency [2] | Potency [17] | Potency [4] | Potency [5] | Potency [6] | outcome [8] | outcome [9] | outcome [10] | Potency [11] | Potency [14] | activation [16] 0.938%
